Source: the supplement of paper PMC10646978
± gives the standard deviation.

Experiments:
Details in all cases: modulator concentration 10 µM
[1] = tested on: RAW-Dual (murine macrophage reporter line); experiment: NF-kB reporter (SEAP) activity fold change vs agonist alone; higher = enhanced NF-kB activity
Outline: (§1)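 RAW-Dual murine macrophage reporter cells were seeded at 50 000 per well in 384-well plates and pre-incubated 1 hour at 37 °C with compound pin-transferred to 10 μM final. After 1 hour, a PRR agonist was added and cells incubated overnight. Supernatant NF-κB (SEAP, QUANTI-Blue, 620 nm absorbance) and IRF (Lucia luciferase, QUANTI-Luc, luminescence) signals were divided by the mean agonist-only control on the same plate to give fold change. Two replicate plates were averaged, with errors by propagation.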

[2] = tested on: RAW-Dual (murine macrophage reporter line); experiment: IRF reporter (Lucia luciferase) activity fold change vs agonist alone; higher = enhanced IRF activity
Outline: as §1

[3] = tested on: RAW-Dual (murine macrophage reporter line); experiment: viability score (confluency relative to resting cells, overnight) (fraction); higher = more viable, active = viable (0.7 or more)
Outline: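 RAW-Dual macrophages in 384-well plates were exposed overnight to compound at 10 μM final. Confluency was imaged with IncuCyte, and two confluency masks were generated with IncuCyte software over all imaged wells. The viability score is confluency expressed relative to resting cells. Compounds were called viable if both masks exceeded 70% of resting cells.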

[4] = agonist: CpG ODN 1826 0.5 ug/mL

Structure (SMILES) | NF-kB reporter [1, 4] | NF-kB reporter ([1]; agonist: LPS 0.1 ug/mL) | NF-kB reporter ([1]; agonist: MPLA […]) | IRF reporter ([2]; agonist: 3'3'-cGAMP 10 ug/mL) | IRF reporter ([2]; agonist: LPS 0.1 ug/mL) | IRF reporter ([2]; agonist: MPLA […]) | viability score [3]
CCOC(=O)C1=C(C)NC2=C(C(=O)CC(C)(C)C2)C1c1ccccc1Br (configuration not stated) | 0.993 ± 0.096 | 1.07 ± 0.059 | 0.934 ± 0.056 | 0.898 ± 0.022 | 1.32 ± 0.19 | 0.975 ± 0.2 | 1.02 (active)
CNC(=O)c1cc(Oc2ccc(NC(=O)Nc3ccc(Cl)c(C(F)(F)F)c3)c(F)c2)ccn1.O | 0.151 ± 0.012 | 0.0887 ± 0.0079 | 0.42 ± 0.035 | 0.0171 ± 0.0034 | 0.0276 ± 0.0016 | 0.0325 ± 0.0049 | 0.448 (inactive)
CC(C)(C)NCC(O)COc1cccc2c1C[C@H](O)[C@H](O)C2 (some centres not stated) | 1.03 ± 0.091 | 0.97 ± 0.051 | 0.971 ± 0.034 | 0.892 ± 0.05 | 0.976 ± 0.032 | 0.961 ± 0.11 | 0.981 (active)
Cc1cccc(N=c2scc(-c3ccc([N+](=O)[O-])cc3)n2-c2cccc(C)c2C)c1C | 0.863 ± 0.065 | 1.04 ± 0.078 | 0.906 ± 0.054 | 0.864 ± 0.029 | 1.37 ± 0.088 | 1.11 ± 0.16 | 1 (active)
O=C(O)CCC(=O)Nc1ccc(Br)cn1 | 1.17 ± 0.098 | 1.02 ± 0.066 | 1.02 ± 0.04 | 1.02 ± 0.19 | 1.12 ± 0.14 | 0.938 ± 0.27 | 0.997 (active)
O=C(Cc1ccc([N+](=O)[O-])cc1)NN=Cc1ccncc1 | 0.864 ± 0.26 | 1.08 ± 0.098 | 1.03 ± 0.16 | 0.964 ± 0.038 | 1.15 ± 0.18 | 1.44 ± 0.42 | 1 (active)
NC(=O)c1c(NC(=O)CN2C(=O)C(=Cc3ccc(Cl)cc3Cl)SC2=S)sc2c1CCCC2 | 0.936 ± 0.081 | 1.07 ± 0.067 | 0.885 ± 0.058 | 0.841 ± 0.028 | 1.23 ± 0.092 | 1.03 ± 0.29 | 0.997 (active)
Cl.Cl.OCCN1CCN(CC/C=C2/c3ccccc3Sc3ccc(C(F)(F)F)cc32)CC1 | 1.01 ± 0.046 | 1.03 ± 0.13 | 1.04 ± 0.1 | 0.959 ± 0.058 | 1.13 ± 0.23 | 1.22 ± 0.28 | 1.02 (active)
CN(C(=NS(=O)(=O)c1ccccc1)c1ccccc1)c1ccc(O)cc1 | 1.05 ± 0.19 | 1.39 ± 0.11 | 1.16 ± 0.096 | 0.968 ± 0.063 | 1.2 ± 0.26 | 1.24 ± 0.2 | 1.01 (active)
CC1=NN(C(=O)OC(C)(C)C)C(O)(c2ccncc2)C1 (configuration not stated) | 1.03 ± 0.084 | 1.01 ± 0.1 | 0.886 ± 0.084 | 0.979 ± 0.081 | 1.14 ± 0.14 | 1.22 ± 0.2 | 1.03 (active)
CNCC[C@H](Oc1cccc2ccccc12)c1cccs1 | 0.087 ± 0.0072 | 0.8 ± 0.08 | 1.08 ± 0.058 | 0.262 ± 0.019 | 1.02 ± 0.2 | 1.01 ± 0.27 | 0.333 (inactive)
COc1cc(C(=O)Nc2ccc(-c3ccc(N4CCC(C)CC4)nn3)cc2)cc(OC)c1OC | 0.862 ± 0.1 | 0.879 ± 0.073 | 0.754 ± 0.12 | 1.02 ± 0.087 | 1.26 ± 0.11 | 1.59 ± 0.12 | 0.913 (active)
CC[C@@H]([C@H](C)O)n1ncn(-c2ccc(N3CCN(c4ccc(OC[C@@H]5CO[C@@](Cn6cncn6)(c6ccc(F)cc6F)C5)cc4)CC3)cc2)c1=O | 0.947 ± 0.14 | 0.893 ± 0.068 | 1.07 ± 0.1 | 1.1 ± 0.055 | 1.18 ± 0.091 | 1.36 ± 0.12 | 1.02 (active)
Cc1ccc(O)c(C2=NOC(O)(C(F)(F)F)C2)c1 (configuration not stated) | 1.05 ± 0.065 | 0.955 ± 0.074 | 0.919 ± 0.054 | 0.975 ± 0.037 | 1.43 ± 0.24 | 1.04 ± 0.093 | 0.339 (inactive)
Cc1occc1C(=O)NN=Cc1cc([N+](=O)[O-])ccc1O | 1.12 ± 0.11 | 0.959 ± 0.12 | 1.16 ± 0.079 | 0.681 ± 0.096 | 1.23 ± 0.095 | 1.27 ± 0.28 | 0.997 (active)
O=C(Cn1cc(S(=O)(=O)c2ccc(F)cc2)c2ccccc21)N1CCCCCC1 | 0.825 ± 0.12 | 0.902 ± 0.073 | 1.02 ± 0.055 | 0.847 ± 0.071 | 1.2 ± 0.19 | 1.3 ± 0.48 | 0.972 (active)
CC(C)Oc1ccc(Br)cc1C=C(C#N)c1nn(CCO)c(N)c1C#N | 1.33 ± 0.11 | 1.16 ± 0.066 | 1.11 ± 0.077 | 0.91 ± 0.027 | 1.2 ± 0.22 | 1.03 ± 0.18 | 1.01 (active)
Cc1cc(=O)[nH]c(-n2nc(C)c(CCC(=O)N3CCN(C)CC3)c2C)n1 | 1.16 ± 0.092 | 1.13 ± 0.089 | 0.977 ± 0.028 | 1.01 ± 0.084 | 1.05 ± 0.12 | 0.931 ± 0.095 | 0.994 (active)
O=C1C(O)=C(c2ccc([N+](=O)[O-])cc2)C(=O)c2ccccc21 | 0.967 ± 0.065 | 1.02 ± 0.1 | 0.905 ± 0.079 | 0.969 ± 0.038 | 1.53 ± 0.13 | 1.28 ± 0.23 | 1 (active)
O=C(Nc1cccc(C(F)(F)F)c1)Nc1cnn(CC2COc3ccccc3O2)c1 (configuration not stated) | 0.717 ± 0.05 | 0.934 ± 0.078 | 1.1 ± 0.059 | 0.913 ± 0.051 | 1.08 ± 0.12 | 1.78 ± 0.45 | 0.841 (active)
COc1ccc(C)c2sc(=NC(=O)c3ccccc3)n(C)c12 | 1.16 ± 0.11 | 1.17 ± 0.06 | 2.25 ± 0.073 | 0.904 ± 0.05 | 0.969 ± 0.15 | 2.01 ± 0.31 | 0.99 (active)
O=C(c1ccc(I)cc1)N(C1CCCCC1)C1CCCCC1 | 0.976 ± 0.1 | 1.03 ± 0.099 | 1.09 ± 0.056 | 0.832 ± 0.044 | 1.02 ± 0.13 | 1.18 ± 0.3 | 0.997 (active)
CCCCC1=NC2(CCCC2)C(=O)N1Cc1ccc(-c2ccccc2-c2nn[nH]n2)cc1 | 1.05 ± 0.079 | 0.951 ± 0.08 | 0.978 ± 0.026 | 0.948 ± 0.052 | 1.01 ± 0.15 | 0.945 ± 0.18 | 1 (active)
CCOc1ccc(NC(=O)CC2Nc3cccc4cccc(c34)NC2=O)cc1 (configuration not stated) | 0.91 ± 0.066 | 1.01 ± 0.067 | 0.926 ± 0.077 | 0.884 ± 0.049 | 1.31 ± 0.083 | 1.25 ± 0.34 | 0.926 (active)
NC[C@H]1CC[C@H](C(=O)O)CC1 | 0.939 ± 0.1 | 1.06 ± 0.073 | 0.958 ± 0.021 | 0.993 ± 0.14 | 1.01 ± 0.061 | 1.13 ± 0.11 | 0.999 (active)
OC(CNC1CCCCC1)Cn1c2ccc(Cl)cc2c2cc(Cl)ccc21 (configuration not stated) | 0.137 ± 0.03 | 0.219 ± 0.037 | 0.613 ± 0.042 | 0.11 ± 0.058 | 0.302 ± 0.018 | 0.436 ± 0.12 | 0.0501 (inactive)
